NPR1 activator: GC-A stimulated cGMP production enhancers – HEK293 GC-A cells, cGMP TR-FRET, EC30 ANP, primary screen. Atrial natriuretic peptide receptor 1 (Homo sapiens), P16066. 0% at EC30 ANP, 100% saturating ANP. activation, % at 10 µM. 370,000 tested, 0.14% active; in the data active = activation above about 40%
NPR2 activator: human GC-B receptor activators, primary screen, HEK293 GC-B cells, cGMP TR-FRET, EC30 CNP; 0% at EC30 CNP, 100% saturating CNP; Atrial natriuretic peptide receptor 2 (Homo sapiens), P20594; activation, % at 10 µM; 370,000 tested, 0.11% active;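 active = activation at 10 µM reaching about 35% in either raw or pattern-adjusted values, limit read from the data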
ALR inh: inhibitors of human ALR sulfhydryl oxidase, primary screen, biochemical, H2O2 detection, HRP-luminol luminescence, single point; FAD-linked sulfhydryl oxidase ALR (Homo sapiens), P55789; purified ALR, DTT oxidation; inhibition, % (test concentration not listed); 290,000 tested, 3.8% active; AID 485317, 2010;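 active = mean replicate inhibition above about 79%, with every replicate also reaching it, limit read from the data; inconclusive = only one of the two criteria met; inactive = mean below limit and not every replicate reaching it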
HDAC3 inh: HDAC3 deacetylase inhibitors, primary screen, biochemical, fluorescence, cell-free homogeneous. Histone deacetylase 3 (Homo sapiens), O15379. recombinant HDAC3, fluorogenic peptide/trypsin coupled. inhibition, % at 8.3 µM. 320,000 tested, 0.15% active; in the data active = inhibition above about 26%, passing the limit was not always enough; inconclusive = no clear call, values can overlap the other calls
* hit, by the source's call; ? = inconclusive; . = no result given. Only a selection was taken, and hits are over-represented in it overall.

SMILES	NPR1 activator	NPR2 activator	ALR inh	HDAC3 inh
Cc1oc(-c2ccc(Cl)cc2)nc1CS(=O)CC(=O)NCCCN(C)C1CCCCC1 (centres undefined)	15.1	0.3	99.4*	8.2
CN1CCN(c2ccc(Nc3ccnc4cc(Cl)ccc34)cc2)CC1	2.5	-6.1	92.3*	1.9
O=C(CSc1nc(=O)n2cc(Cl)ccc2n1)Nc1ccc2c(c1)OCCO2	-1.9	-5.2	99.0*	-5.6
COc1cccc(-c2nc(CS(=O)(=O)CC(=O)Nc3c(C)cccc3C)c(C)o2)c1	-16.2	-0.5	11.1	-0.5
O=C(O)c1cccc(-n2cccc2C=C2C(=O)c3ccccc3C2=O)c1	0.5	-6.4	-1.8	3.2
C(=C\c1nc2ccccc2[nH]1)/c1ccccc1	-4.0	-7.8	97.6*	-37.8
Cc1ccc(NC(=O)CSc2nnc(C)c(=O)n2N)cc1Cl	1.1	-8.8	48.2	8.6
CC1=C(C(=O)NC2CCCc3c2cnn3-c2ccc(F)cc2F)OCCO1 (centres undefined)	1.4	1.4	89.3*	10.7
CC(Sc1nc2ccccc2n1C)C(=O)Nc1ccc(N2CCOCC2)cc1 (centres undefined)	-5.9	0.3	95.0*	3.4
CC(=O)C1(C(=O)Nc2cc(C)cc(C)c2)CC(c2ccccn2)=NO1 (centres undefined)	-7.1	-7.6	.	.
O=C1CCCC(O)=C1C=Nc1ccc(O)cc1	-3.0	-1.6	99.2*	5.5
COc1ccccc1P(=O)(c1ccccc1)c1ccc([N+](=O)[O-])cc1 (centres undefined)	-20.2	-11.4	-18.0	10.6
CN1C(=O)/C(=C2/C=Cc3ccccc3N2CCCS(=O)(=O)O)SC1=S	-3.2	-3.9	83.6*	5.7
Cc1ccc(N/N=C/c2c(O)cc(C)oc2=O)cc1	-2.5	3.0	98.8*	-4.0
COc1cc(/C=N/NC(=O)c2cccc([N+](=O)[O-])c2)ccc1O	-1.8	-5.3	99.1*	?
C=CCOc1ccc(C2/C(=C(\O)c3ccc4c(c3)OCCO4)C(=O)C(=O)N2CCCN2CCOCC2)cc1 (centres undefined)	0.5	4.7	6.0	-4.5
CCOC(=O)c1sc(=S)n(C)c1C	0.8	4.9	-7.8	9.4
O=C(C1CC1)N1CCN=C1SCc1ccccc1Cl	1.6	-0.5	99.2*	-0.4
O=C(CC1SC(N2CCCCC2)=NC1=O)Nc1cccc(C(=O)Nc2ncccc2O)c1 (centres undefined)	-0.3	0.2	48.8	64.8*
COC(=O)[C@]12C[C@H](CC(=O)NCc3cccc(C(F)(F)F)c3)C(=O)N(CCc3ccc(OC)c(OC)c3)C1=C[C@H](COCc1ccccc1)O[C@@H]2C	-3.3	4.4	.	.
COc1ccc(N2C(=O)CC(Nc3ccc(C)cc3)C2=O)cc1 (centres undefined)	0.6	3.2	-14.4	4.2
Cc1nccc(-c2sc(-c3cccs3)nc2C)n1	6.5	-2.6	85.4*	-122.5
Cc1nn2cc(-c3ccc(N)cc3)nc2s1	-8.4	-3.7	98.4*	9.1
NNC(=O)c1cc2ccccc2cc1O	-2.1	-0.9	1.6	-4.5
CN1CCc2c(sc(NC(=O)C3CCCN3S(=O)(=O)c3ccc(Cl)s3)c2C(N)=O)C1 (centres undefined)	-1.7	-4.9	-7.1	0.9
SMILES	NPR1 activator	NPR2 activator	ALR inh	HDAC3 inh
COc1cccc2c1NC(C(=O)O)C1CC=CC21 (centres undefined)	.	.	81.3*	3.3
COc1ccc(S(=O)(=O)N2CCOCC2)cc1N=Nc1sc(N)nc1-c1ccccc1	55.3*	44.5*	-6.2	-5.0
Cc1cc(-c2csc3nc[nH]c(=S)c23)cc(C)c1C	-7.3	1.7	97.3*	-10.2
CCC(NC(=O)Cc1cccs1)c1ccccc1 (centres undefined)	0.7	68.3*	-17.9	-4.4
O=C(O)CCSc1ccccn1	4.1	-4.7	-1.6	4.4
CCOC(=O)/C=C/C(=O)OCC(=O)Nc1c(Cl)cccc1Cl	-0.3	2.1	14.8	4.6
c1ccc2c(SCc3cn4ccccc4n3)nncc2c1	2.5	-5.1	98.8*	4.7
COCCCNC(=S)NNC(=S)Nc1cccc(Cl)c1	1.9	-0.3	78.4*	10.1
COc1ccc(OC)c(C(O)c2ncc(-c3ccccc3OC)[nH]2)c1 (centres undefined)	0.8	-2.1	.	.
Cc1cc(C)nc(NN=CC2=C(N3CCOCC3)/C(=C/c3ccc(Cl)cc3)CC2)n1	13.7	12.5	.	.
O=C(CSc1nnc(CNC(=O)c2cccs2)o1)Nc1cccc(C(F)(F)F)c1	-0.4	0.4	-1.1	-6.1
CC(=O)NC1=C(Nc2ccc(N(C)C)cc2)C(=O)c2ccccc2C1=O	-19.1	-19.8	100.0*	4.2

Assay outcomes: PubChem, several laboratories
